Screening data (PubChem BioAssay)
PGC1a acetyl inh = inhibitors of PGC1a acetylation signal, primary screen, cell-based, U2OS, AlphaScreen, inhibitor mode. AlphaScreen anti-acetyl-lysine; with virally co-expressed GCN5 acetyltransferase. inhibition, % at 15.6 µM. 350,000 tested, 0.17% active. AID 651687, 2012;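 active = every replicate shows inhibition of at least 40%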;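 note: 0% = neutral control wells and 100% = positive control wells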
PDI inh = inhibitors of human PDI, primary screen, biochemical, turbidity, single point, plate reader. AID 588391, 2011. PDI insulin aggregation turbidity, A650, 90 min. inhibition, % at 10 µM. 350,000 tested, 0.052% active. Protein disulfide-isomerase (Homo sapiens), P07237;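 active = mean inhibition across replicates of 30% or more, whatever share of single replicates reach that level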
Target sequence (P07237 whole entry, looked up): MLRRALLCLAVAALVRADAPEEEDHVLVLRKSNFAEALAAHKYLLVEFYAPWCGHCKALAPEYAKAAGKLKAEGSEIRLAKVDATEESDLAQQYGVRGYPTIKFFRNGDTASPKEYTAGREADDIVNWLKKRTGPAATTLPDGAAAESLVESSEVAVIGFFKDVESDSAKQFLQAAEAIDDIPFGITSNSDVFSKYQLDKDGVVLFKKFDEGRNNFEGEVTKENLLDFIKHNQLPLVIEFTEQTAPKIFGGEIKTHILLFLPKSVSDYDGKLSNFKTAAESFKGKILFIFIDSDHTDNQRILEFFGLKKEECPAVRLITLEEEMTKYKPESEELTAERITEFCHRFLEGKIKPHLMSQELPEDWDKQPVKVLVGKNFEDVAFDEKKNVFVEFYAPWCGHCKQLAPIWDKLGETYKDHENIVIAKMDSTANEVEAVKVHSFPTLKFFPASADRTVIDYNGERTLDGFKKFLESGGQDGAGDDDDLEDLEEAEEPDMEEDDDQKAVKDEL
CaV13 ICDI inh = Primary screen for inhibitors of IQ motif and Ca2+-dependent inactivation inhibitor domain binding in CACNA1D, Förster resonance energy transfer in living cells, … | HEK cells, CFP/YFP FRET ICDI-IQ, plate reader, 10 min; percent FRET-ratio fall versus neutral wells | 340,000 tested, 0.098% active | AID 743397 | inhibition, % at 12.3 µM;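 active = mean replicate inhibition of at least 30% and at least 1% of replicates passing that level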;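 note: 0% = median of the neutral control wells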
ERAP1 HTS inh = human ERAP1 aminopeptidase inhibitors, primary screen, biochemical, single point, plate reader; Endoplasmic reticulum aminopeptidase 1 (Homo sapiens), Q9NZ08; recombinant ERAP1, Leu-AMC fluorescence, 60 min; inhibition, % at 10.7 µM; 340,000 tested, 0.15% active; AID 652197, 2013;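 active = mean replicate inhibition of at least 30%, or all replicates individually reaching that 30% level; inactive = mean below 30% and not every replicate reaching it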;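 note: 0% = neutral control wells and 100% = L-leucinethiol positive control wells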
ERp5 block = inhibitors of ERp5-driven insulin aggregation, primary screen, biochemical, turbidity, absorbance 650 nm, single point; AID 651711, 2012; 90 min; inhibition, % at 9.99 µM; 350,000 tested, 0.05% active;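 active = mean replicate inhibition above about 25%, with every replicate also reaching it, limit read from the data, passing the limit was not always enough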
PglD DTNB = C. jejuni PglD acetyltransferase inhibitors, primary screen, biochemical, DTNB colorimetric, single point; AID 602405, 2012; inhibition, % at 12.5 µM; UDP-N-acetylbacillosamine N-acetyltransferase PglD (Campylobacter jejuni); 360,000 tested, 0.098% active; purified PglD enzyme, DTNB colorimetric CoA detection; in the data active = inhibition above about 16%, passing the limit was not always enough
The depositor's hits bear a star; . = no result shown; + = active, no number. This is a sample that favours compounds with a hit; in the whole collection about 0.46% have one here.

SMILES | PGC1a acetyl inh | PDI inh | CaV13 ICDI inh | ERAP1 HTS inh | ERp5 block | PglD DTNB
COCC(=O)N(C)C[C@H]1Oc2cc(C#CC(C)(C)O)ccc2S(=O)(=O)N([C@H](C)CO)C[C@@H]1C | 6.1 | . | . | -1.1 | 7.2 | 1.5
CC1(C)CC[C@]2(C(=O)O[C@@H]3O[C@H](CO)[C@@H](O)[C@H](O)[C@H]3O)CC[C@]3(C)C(=CCC4[C@@]5(C)CC[C@H](O[C@@H]6O[C@H](C(=O)O)[C@@H](O[C@H]7OC[C@@H](O)[C@@H](O)[C@@H]7O)[C@H](O)[C@H]6O)C(C)(C)C5CC[C@]43C)[C@@H]2C1 (stereo not given in full) | . | 1.7 | -9.3 | . | -1.5 | 0.3
COCCN(C(=O)CSc1ncn[nH]1)c1c(N)n(Cc2ccccc2)c(=O)[nH]c1=O | 6.3 | -0.9 | -16.8 | 57.0* | -6.0 | -5.5
N/C(=N\OC(=O)CCCc1ccccc1)c1ccc([N+](=O)[O-])cc1 | . | -5.9 | -4.4 | . | . | .
Cc1cccn2c(=O)c(/C=C(\C#N)C(N)=O)c(Oc3ccccc3)nc12 | 4.0 | -1.4 | 38.2* | 3.6 | 0.5 | 1.6
O=C(CC1CC1)N[C@@H]1CC[C@H](CCNS(=O)(=O)c2ccc(Cl)cc2)O[C@@H]1CO | -11.8 | . | . | -2.4 | 10.0 | 3.4
CC#CC[N+](C)(C)CCCCCCCC | 4.7 | 4.6 | -2.7 | . | 2.2 | 1.5
Cc1nc2ccc(S(=O)(=O)Nc3ccc(-c4nc5cccnc5s4)cc3)cc2s1 | . | . | 139.2* | -8.0 | 1.5 | -2.9
CO[C@H]1CN(C)C(=O)c2cc(NC(=O)c3ccccc3F)ccc2OC[C@@H](C)N(C(C)=O)C[C@@H]1C | 130.3* | . | . | -8.5 | -1.6 | 2.6
Cc1c(CCC(=O)O)c(=O)oc2cc3oc4c(c3cc12)CCCC4 | 4.2 | 1.4 | -4.0 | 22.7 | 4.2 | .
Cc1c2c(n3c(nc4ccccc43)c1C#N)N(CCCN(C)C)CC2 | 5.5 | 1.7 | 14.5 | 70.7* | -1.5 | .
O=C(c1cccnc1)N1CC(=O)N2[C@H](CO)[C@@H](c3ccc(/C=C/c4ccccc4)cc3)[C@@H]2C1 | -5.6 | . | . | . | -2.4 | .
CN(C)S(=O)(=O)c1ccc(C(=O)NCC[N+]2(C)CCCCCC2)o1 | -0.6 | -0.1 | -1.0 | 40.9* | 0.3 | 1.6
O=C1C[C@@H](c2ccc(O[C@@H]3O[C@H](CO)[C@@H](O)[C@H](O)[C@H]3O)cc2)Oc2cc(O)ccc21 | . | 35.7* | -5.1 | 1.3 | 3.2 | -2.2
CCCC#Cc1cnc2c(c1)C(=O)N([C@H](C)CO)C[C@@H](C)[C@@H](CN(C)C(=O)Cc1cccnc1)O2 | -7.0 | . | . | 0.4 | 4.6 | 0.5
Cc1cc(S(=O)(=O)NC(C)C)ccc1OCC(=O)Nc1ccc2c(c1)OCCO2 | 110.5* | 6.2 | -4.5 | 4.4 | -8.9 | .
Cc1ccc(S(=O)(=O)C=CS(=O)(=O)c2ccc(C)cc2)cc1 | -2.6 | 3.7 | -14.1 | 4.0 | 31.5* | 2.0
O=C(NC[C@@H]1CC[C@H]2[C@H](CN2S(=O)(=O)c2ccccc2)O1)NC1CCCCC1 | . | . | . | -0.9 | 0.0 | .
C[C@@H]1CN([C@@H](C)CO)C(=O)Cc2cc(NS(=O)(=O)c3cccs3)ccc2O[C@H]1CN(C)C(=O)Nc1ccc(C(F)(F)F)cc1 | 1.0 | . | . | 0.7 | 47.2* | 1.6
O=C(NC(=S)N1CCN(c2nc(-c3ccccc3)cs2)CC1)c1cncc(Br)c1 | -0.7 | -1.4 | + | 4.6 | -2.2 | 1.9
COc1ccc2c3c([nH]c2c1)[C@H](CO)N(Cc1ccccc1F)CC31CN(C)C1 | 7.7 | . | . | . | . | .
CCCc1cn([C@H]2C[C@@H]3O[C@H](CO)CC[C@@H]3O[C@@H]2CCc2ccc(-c3ccccc3C#N)cc2)nn1 | -16.2 | . | . | -0.2 | 5.9 | .
CN1/C(=C/c2cccc[n+]2CCO)Sc2ccccc21 | . | -8.2 | -20.0 | 12.7 | 2.4 | -8.0
Cc1cc(C)nc(N2CCC(C(=O)NCc3ccco3)CC2)n1 | 94.9* | -4.0 | -4.1 | . | . | 0.9
COc1cccc(S(=O)(=O)N[C@H]2CC[C@H](CC(=O)NCc3ccc(F)cc3)O[C@@H]2CO)c1 | 55.3* | . | . | 0.9 | -2.3 | -0.7
SMILES | PGC1a acetyl inh | PDI inh | CaV13 ICDI inh | ERAP1 HTS inh | ERp5 block | PglD DTNB
CC(C)NC(=O)Nc1ccc2c(c1)C(=O)N([C@@H](C)CO)C[C@@H](C)[C@@H](CN(C)S(=O)(=O)c1ccccc1)OCCCC[C@H](C)O2 | 105.0* | . | . | -1.5 | -3.6 | -4.8
O=C1c2c(O)cc(O)cc2O[C@H](c2ccc(O)c(O)c2)[C@H]1O | 3.5 | 7.2 | -5.6 | 1.3 | -0.6 | 5.8
Cc1ccc(S(=O)(=O)Nc2ccc3c(c2)C(=O)N([C@@H](C)CO)C[C@H](C)[C@@H](CN(C)Cc2ccc(C(=O)O)cc2)O3)cc1 | 0.5 | . | . | -1.2 | . | -1.6
CCOC(=O)C1=C(C)NC(C)=C(C(=O)OCC)C1c1ccc(OC)cc1 | . | 0.5 | -3.0 | . | . | .
O=C(CSc1nc(-c2ccccc2)ns1)N1CCOCC1 | . | -1.7 | . | 0.8 | 0.2 | .
COCCCNC(=S)Nc1cc(C)c(C)cc1C | 75.0* | -6.2 | -4.5 | -1.9 | -0.1 | .
C[C@H](CO)N1C[C@H](C)[C@H](CN(C)Cc2ccc(F)cc2)Oc2ncc(C#Cc3cccnc3)cc2C1=O | 4.7 | . | . | . | 2.2 | -0.9
Cc1ccc(-n2c(C)cc(/C=N/NC(=O)Cn3c4ccccc4c(=O)c4ccccc43)c2C)cc1 | . | 1.5 | + | -2.9 | 2.3 | .
COCC#Cc1cnc2c(c1)C(=O)N([C@@H](C)CO)C[C@H](C)[C@@H](CN(C)C(=O)C1CCC1)O2 | -3.1 | . | . | 2.2 | 4.1 | 20.2*
COc1ccc(NC(=O)N2CC(=O)N3[C@H](CO)[C@H](c4ccc(Br)cc4)[C@H]3C2)cc1 | 3.2 | . | . | -2.3 | -1.9 | .
CCc1cccc(C)c1NC(=O)c1cc(=O)[nH]c2ccc(S(=O)(=O)N3CCOCC3)cc12 | 7.1 | -14.9 | -6.2 | 95.4* | 0.9 | -1.4
CCN(c1ccccc1)S(=O)(=O)c1ccc(OC)c(NC(=O)c2c(C)noc2C)c1 | 5.8 | 1.5 | -6.5 | 0.3 | 27.4* | -1.9
CCCCNC(=O)c1ccc(CS(=O)(=O)c2ccccc2OC)o1 | 44.2* | 8.1 | -4.0 | -0.9 | 1.4 | 8.3
COc1ccccc1S(=O)(=O)Cc1ccc(C(=O)N2CCCC2)o1 | -0.6 | 13.4 | 0.3 | -0.1 | 9.9 | -0.1
C/C=C/c1ccc2c(c1)[C@H]1[C@H](CCN1C(=O)c1ccc(F)cc1)[C@H](CO)N2 | . | . | . | 0.4 | 7.9 | .
CC(=O)N1[C@@H]2Cn3c(ccc(-c4ccccc4)c3=O)[C@H]1[C@@H](C(=O)NCC1CC1)[C@@H]2CO | -9.2 | . | . | -3.5 | -8.1 | -3.2
CC(=O)Nc1ccc2c(c1)Cc1cc(N3C(=O)C=CC3=O)ccc1-2 | 11.1 | -16.7 | -6.2 | 33.6* | -7.5 | 0.7
CC(C)CC(=O)NC(c1cccs1)c1ccc2cccnc2c1O (stereo not given) | 11.7 | 2.4 | . | . | . | .
